sEH inh: soluble epoxide hydrolase inhibitors, primary screen, biochemical, human sEH. recombinant human sEH enzymatic activity assay. AID 707, 2007. Bifunctional epoxide hydrolase 2 (Homo sapiens), P34913. inhibition, % at 2 µM. 0.34% of 91,000 active; in the data active means inhibition above about 80%
CYP2C9 act: human CYP2C9 activators, primary screen, biochemical, luminescence; Cytochrome P450 2C9 (Homo sapiens), P11712; recombinant CYP2C9, luciferin-H conversion; hits give high values; factor 1 = untreated enzyme, 0 = blocked; activation factor at 5 µM; 1.4% of 96,000 active;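 active means activation factor of 2 or more for CYP2C9 at a 5 µM dose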
Target sequence (P11712 whole entry, looked up): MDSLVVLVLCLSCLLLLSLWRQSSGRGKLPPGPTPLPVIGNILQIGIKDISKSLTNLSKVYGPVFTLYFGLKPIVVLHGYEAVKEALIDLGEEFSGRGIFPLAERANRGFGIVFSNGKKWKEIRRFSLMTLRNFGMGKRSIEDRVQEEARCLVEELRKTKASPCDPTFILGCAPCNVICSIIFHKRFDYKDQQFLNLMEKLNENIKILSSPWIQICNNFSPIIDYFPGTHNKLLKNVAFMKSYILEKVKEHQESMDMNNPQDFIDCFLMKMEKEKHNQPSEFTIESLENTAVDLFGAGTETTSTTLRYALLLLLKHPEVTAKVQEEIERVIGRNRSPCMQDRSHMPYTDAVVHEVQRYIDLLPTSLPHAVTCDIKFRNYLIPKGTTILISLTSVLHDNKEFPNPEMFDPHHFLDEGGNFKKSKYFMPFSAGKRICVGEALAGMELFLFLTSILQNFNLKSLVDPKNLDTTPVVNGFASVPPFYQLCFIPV
sEH activator: soluble epoxide hydrolase activators, primary screen, biochemical, human sEH | Bifunctional epoxide hydrolase 2 (Homo sapiens), P34913 | purified human sEH enzymatic activity, activator screen | activation, % at 2 µM | 0.04% of 91,000 active; in the data active means activation above about 37%
CYP2C19 inh: blockers of cytochrome P450 2C19 activity – biochemical, luminescence, ADME assay, primary screen; inhibition, % at 5 µM; CYP2C19 Supersomes, luciferin-H EGE luminescence, 30 min; 21% of 96,000 active; P33261; AID 778, 2007;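 active means CYP2C19 inhibition above a set limit at 5 µM in the primary screen, cut at about 50% in these data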
CYP2C9 inhib: blockers of cytochrome P450 2C9 activity – biochemical, luminescence, ADME assay, primary screen; P11712; CYP2C9 Supersomes, luciferin-H conversion; inhibition, % at 5 µM; 20% of 96,000 active; AID 777, 2007;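 active means blocking of liver enzyme CYP2C9 beyond about 50% at 5 µM, limit read from the data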
CYP2C19 act: human CYP2C19 activators, primary screen, biochemical, luminescence | Cytochrome P450 2C19 (Homo sapiens), P33261 | recombinant CYP2C19, luciferin-H EGE luminescence; hits give high values; 0 = fully inhibited enzyme, 1 = untreated enzyme | activation factor at 5 µM | 96,000 tested, under 10 active | AID 1025, 2008;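 active means activation factor of at least 2 at 5 µM in the primary screen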
Hits are given with their value; 0 = inactive; - = no result given. Only some compounds are listed: those with a hit (about 27% of all), similar ones and a draw of the others.

SMILES	sEH inh	CYP2C9 act	sEH activator	CYP2C19 inh	CYP2C9 inhib	CYP2C19 act
CCc1nnc(NC(=O)CSc2nnc(-c3ccc(S(=O)(=O)N(CC)CC)cc3)n2CC)s1	0	0	0	0	0	0
Cc1ccc2nc(-c3ccc(NS(C)(=O)=O)cc3)cc(-c3ccccc3)c2c1	0	0	0	0	53	0
CC(=O)NCCc1ccc(S(=O)(=O)N2CCCC2)cc1	-	0	-	0	0	0
CCOc1ccc(NC(=O)C2CCN(S(=O)(=O)c3cccnc3)CC2)cc1	0	0	0	0	0	0
Cc1cccc(N2CCN(C(=O)CCCOc3ccccc3)CC2)c1C	-	0	-	74.7	80.9	0
O=C(Nc1ccncc1)c1ccc2c(c1)OCCO2	-	0	-	77	50	0
CCCNC(=O)COC(=O)c1ccc(Cl)c(S(=O)(=O)N2CCCC2)c1	0	0	0	0	0	0
Cc1nc2ccccc2c(=O)n1/N=C/c1ccc(O)cc1	0	0	0	0	0	0
Cc1cc(C(=O)CSc2nnc(-c3cccnc3)n2-c2ccccc2F)c(C)n1CC1CCCO1 (stereo not drawn)	0	0	0	78	65	0
N#Cc1c(NC(=O)c2ccc(Cn3cc(Br)cn3)o2)sc2c1CCCCCC2	0	0	0	0	58	0
O=C(CSc1nnnn1-c1ccccc1)N1CCCc2ccccc21	0	0	0	80	58	0
O=S(=O)(c1ccc2c(c1)OCCO2)N1CCC(n2cnc3cc(F)ccc32)CC1	0	0	0	78	0	0
CC(C)(C)C(=O)C(CO)(Oc1ccc(Cl)cc1)n1cncn1 (stereo not drawn)	-	0	-	92.8	76.7	0
Cc1cccc(-c2noc(CCCC(=O)N3CCOCC3)n2)c1	0	0	0	52	0	0
O=C1CC(C(=O)Nc2cccc3ccccc23)C2(CCCC2)O1 (stereo not drawn)	0	0	0	0	0	0
CN1CCN(CCCNC(=O)c2cn(C3CCCCC3)c(=O)c3c2c2ccccc2n3C)CC1	0	0	0	0	0	0
CCCCn1c(CNC(=O)CCC)nc2ccccc21	0	0	0	0	0	0
O=C(Nc1c(Cl)cccc1Cl)c1cc(=O)n(Cc2ccccc2)c(=O)[nH]1	0	0	0	0	0	0
CSc1nnc(C2CCCN2)n1C (stereo not drawn)	0	0	0	0	0	0
Cn1nc(-c2ccc(Cl)cc2)c2cc(C(=O)NCC3CCCO3)sc21 (stereo not drawn)	0	0	0	0	53	0
COc1ccc(Cc2nnc(SCC(=O)Nc3nc(C)cs3)o2)cc1	0	0	0	0	0	0
COc1ccc(N2CCN(Cc3nc4c(c(=O)n(C)c(=O)n4C)n3Cc3cccc(C)c3)CC2)cc1	-	0	-	0	0	0
O=C(NCc1ccco1)c1cc(-c2ccc(F)cc2)on1	-	0	-	0	0	0
O=C1CCc2cc(S(=O)(=O)N3CCC(C(=O)NC4CCCc5ccccc54)CC3)ccc2N1 (stereo not drawn)	0	0	0	0	0	0
CC1CCN(C(=O)CSc2nc3ccccc3[nH]2)CC1	-	0	-	73.6	0	0
SMILES	sEH inh	CYP2C9 act	sEH activator	CYP2C19 inh	CYP2C9 inhib	CYP2C19 act
CCOC(=O)C1=C(C)NC(C)=C(C(=O)OCC)C1c1cc(N)ccc1OC(F)F	0	0	0	0	56.7	0
Cn1c(=O)[nH]c(=O)c2c1nc(NCc1ccccc1)n2CC(O)c1ccccc1 (stereo not drawn)	0	0	0	0	0	0
CC(C)c1ccc(OCC(=O)NCc2ccco2)cc1	0	0	0	90	74	0
Cc1ccc(S(=O)(=O)N2CCC[C@H]2C(=O)OC(C)C(=O)Nc2ncc(Cl)cc2Cl)cc1 (stereo partly drawn)	0	0	0	71	0	0
Cn1c(Cl)cnc1C1CC(=O)c2cc(Cl)ccc2O1 (stereo not drawn)	-	0	-	81	0	0
Cc1c(NS(=O)(=O)CC23CCC(CC2=O)C3(C)C)c(=O)n(-c2ccccc2)n1C (stereo not drawn)	0	0	0	55	0	0
Cc1cc(C)c(NC2=NCC(=O)N2C2CCCCC2)c(C)c1	0	0	0	90.5	84.7	0
